# Measured values as given in PubChem BioAssay AID1852 (Sanford-Burnham Center for Chemical Genomics, 2009).
# About 1,100 (44%) of roughly 2,500 compounds were called active. The set was probably picked from earlier hits. The list shows a part of the results. Values without a mark were called inactive.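 Rule for the calls: active = inhibition above 50% at 4 µM in the single-point screen; inactive = inhibition of 50% or less.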
# Experiment: TNF-a-driven NF-kB reporter inhibitors, primary screen, selectivity assay for NOD1/NOD2 signaling inhibitor project, cell-based, HEK293T NF-kB-Luc, luminescence (AID 1852)
# Details: TNF-a induced, 14 h, at 4 µM, hits give high values
row,Compound,inhibition
1,CCn1c(=O)c([N+](=O)[O-])c(N2CCN(Cc3ccc4c(c3)OCO4)CC2)c2ccccc21,38.9%
2,CCN(CC)S(=O)(=O)c1ccc2[nH]cc(C(=O)NCCC3=CCCCC3)c(=O)c2c1,38.4%
3,Cc1c(Cc2ccccc2)c(=O)oc2cc(O)cc(O)c12,-8.9%
4,Cc1cc2c(NCc3ccccc3)ncnc2s1,42.6%
5,Cc1ccc2[nH]c3c(N4CCc5ccccc5C4)ncnc3c2c1,83.8% (active)
6,COc1ccc(NC(=O)c2cccc(S(=O)(=O)Nc3ccc(Br)cc3)c2)cn1,23.8%
7,O=C(Nc1nc2cc3c(cc2s1)OCCO3)c1ccco1,-31%
8,COc1ccc2nc(Nc3nc4ccc(NC(C)=O)cc4s3)sc2c1,-14.1%
9,C/C(=N\NC(=O)c1c(C)nc2ccccn12)c1ccc(O)cc1O,69.2% (active)
10,CCCCNC(=O)c1sc(=S)n2c1[nH]c(=O)c1ccccc12,69.9% (active)
11,O=C(CSc1nc2nc(-c3cccs3)cc(C(F)(F)F)c2c(=O)[nH]1)Nc1c(F)c(F)c(F)c(F)c1F,92.5% (active)
12,Nc1nonc1-n1nnc(C(=O)N/N=C/c2cc(Br)ccc2O)c1CNc1ccccc1,56.5% (active)
13,O=C1C(Cl)=C(Nc2ccc(O)cc2)C(=O)c2ccccc21,30.4%
14,CCCCCn1c(SCCc2ccccc2)nc2c1c(=O)[nH]c(=O)n2C,31.3%
15,COc1cc(/C=C2/C(=O)NN(c3ccc(Cl)cc3)C2=O)cc(OC)c1O,9.3%
16,Cc1cc([N+](=O)[O-])ccc1-c1ccc(/C=N/NC(=O)c2ccc(Br)o2)o1,-0.2%
17,CS(=O)(=O)c1ccc2nc(NC(=O)CCS(=O)(=O)c3ccccc3)sc2c1,36.3%
18,O=[N+]([O-])c1ccc(Sc2nccn2Cc2ccccc2)c([N+](=O)[O-])c1,-0.6%
19,CCn1nc(C)c(NC(=O)/C=C/c2ccc(OC)c(COc3ccc(Br)cc3)c2)c1C,38.5%
20,CN(Cc1nccs1)C(=O)c1cc(COc2cccc3cnccc23)on1,66.3% (active)
21,COc1ccc(N2C(=O)C(Cl)=C(Oc3cccc(OC)c3)C2=O)cc1,13%
22,Cc1ccc(S(=O)(=O)c2cc3cc(Br)ccc3oc2=O)cc1,58.4% (active)
23,Cc1ccc(C(=O)O/N=C(\N)c2ccccn2)c(C)c1,61.4% (active)

row,Compound,inhibition
1,Cc1ccc(-c2onc3ccc(C(=O)/C=C/N(C)C)cc23)cc1,14.5%
2,O=C(c1[nH]ncc1-c1cccc(Br)c1)C1CO1 (stereo unspecified),33.6%
3,Nc1ncnc(N2CCc3ccccc32)c1[N+](=O)[O-],99.8% (active)
4,COc1ccc(OC)c(/C=C2\S/C(=N/NC(=O)c3ccc4ccccc4c3)NC2=O)c1,-2.1%
5,COc1cc(/C=C/[N+](=O)[O-])ccc1OCc1cccc(C(=O)O)c1,46%
6,COc1ccc(/C=C/C(=O)C2CC2)cc1Cn1nc(C)c([N+](=O)[O-])c1C,36.6%
7,O=C(CN(Cc1ccccc1)S(=O)(=O)c1ccc2c(c1)OCCO2)Nc1ccc2c(c1)OCCO2,8.4%
8,O=C(CN1CCCCCC1)Nc1ccc(Br)cn1,-21.9%
9,C=CCSc1nsc(NC(=O)Nc2ccc(F)cc2)n1,43.4%
10,CCOc1ccccc1C(=O)N1CCN(C(c2ccccc2)c2ccccc2)CC1,22.1%
11,C/C(=N\NC(=O)c1ccc(Cl)c(Cl)c1)c1ccccn1,102% (active)
12,COc1ccc(N(Cc2cc3cc(OC)ccc3[nH]c2=O)S(=O)(=O)c2ccc(NC(C)=O)cc2)cc1,16.3%
13,COc1ccc(-c2cc(C(F)(F)F)nc(S(C)(=O)=O)n2)cc1,77.6% (active)
14,Cn1c(Sc2ccc(Br)cc2)c(C=O)c2ccccc21,48.7%
15,Cc1ccc(S(=O)(=O)N2CCN(CCC#N)CC2)cc1,44.4%
16,O=C(Nc1ccc(CN2CCOCC2)cc1)c1ccc(-c2ccc(Cl)cc2Cl)o1,44.2%
17,Brc1ccc2ncnc(Nc3cccc4ccccc34)c2c1,104% (active)
18,Cc1c(N=C2C=CC(=O)c3ccccc32)c(=O)n(-c2ccccc2)n1C,76.4% (active)
19,O=C(Nc1ccccc1C(=O)O)c1cc(S(=O)(=O)Nc2ccccc2)ccc1Cl,58.9% (active)
20,COc1ccc(-c2cc(=O)oc3cc(OC(=O)C4CCCCC4)c(Cl)cc23)cc1,95.3% (active)
21,CC(Nc1ncnc2sccc12)c1ccccc1 (stereo unspecified),35.1%
22,c1csc(CCNc2ncnc3sc4c(c23)CCC4)c1,62.9% (active)
23,O=C(O)c1cccc(N/N=C/c2cccc3ccccc23)c1,54.1% (active)

row,Compound,inhibition
1,Brc1ccc2ncnc(Nc3ccc(N4CCOCC4)cc3)c2c1,83.9% (active)
2,C/C(=N\NC(=O)c1nnn(-c2nonc2N)c1CN(C)c1ccccc1)c1ccccn1,-26.2%
3,CC(=O)c1cccc(NS(=O)(=O)c2ccc(-c3cnc(C4CC4)o3)cc2)c1,66.3% (active)
4,O=S(=O)(c1ccc(Cl)cc1)c1snnc1-c1ccccc1,44.1%
5,Cc1nc(C)c(C(=O)NNS(=O)(=O)c2ccc3ccccc3c2)s1,21.5%
6,CN(Cc1ccc(F)cc1)S(=O)(=O)c1nnc(NC(=O)c2ccccc2)s1,21%
7,O=C(CCl)Nc1cn(-c2ccccc2)nc1-c1ccccc1,-13.7%
8,Nc1ncc(Br)cc1S(=O)(=O)Nc1cc(C(F)(F)F)cc(C(F)(F)F)c1,78% (active)
9,Cc1cc(N/N=C/c2ccccc2[N+](=O)[O-])nc(-n2nc(C)cc2C)n1,1.1%
10,CC1CCC/C=C/C(=O)c2c(O)cc(O)cc2CC(=O)O1 (stereo unspecified),74.9% (active)
11,Oc1ccc(/C=N/Nc2nc(-c3ccccc3F)nc3ccccc23)c(O)c1,68.2% (active)
12,CC(=O)Nc1nc(C)c(-c2csc(Nc3cccc([N+](=O)[O-])c3)n2)s1,24.8%
13,O=C(Nc1ccccc1C(=O)Nc1nnc(C(F)(F)F)s1)c1ccccc1Cl,86.7% (active)
14,CC1CCCC(NC(=O)NC(=O)CCl)C1C (stereo unspecified),69.1% (active)
15,CC(C)(C)c1ccc(C(=O)N2CCCCCC2=O)cc1,69.6% (active)
16,Cc1ccc(C(C)NC(=S)NC2CCCCC2)cc1C (stereo unspecified),24.8%
17,Cc1nc(N2CCN(c3ccccn3)CC2)c2c(C)c(C(=O)N3CCN(c4ccc(F)cc4)CC3)sc2n1,-51.2%
18,COc1ccc(NS(=O)(=O)c2ccc3c(c2)Cc2ccccc2-3)cn1,25.4%
19,CCOC(=O)c1sc(NC(=O)CSc2n[nH]c(-c3ccccc3)n2)c(C#N)c1C,38.1%
20,COc1cccc(N2CCN(c3ncnc4c3cnn4-c3ccc(C)cc3C)CC2)c1,102% (active)
21,CCN(CC)c1nc(N2CCOCC2)nc2ccccc12,2%
22,Cc1ccc(-n2nc3c(=O)n(C(C)C(=O)NCCCc4ccccc4)nc(C)c3c2C)cc1 (stereo unspecified),53.9% (active)
23,O=C1S/C(=C\c2ccc(O)c([N+](=O)[O-])c2)C(=O)N1Cc1cccc([N+](=O)[O-])c1,19.6%

row,Compound,inhibition
1,COc1ccc(N=C2NC(=O)/C(=C/c3ccc(O)c(OC)c3)S2)cc1,70.8% (active)
2,Cn1cccc1Cc1nnc(SCC(=O)Nc2ccc(Cl)cc2)n1-c1ccc(F)cc1,42%
3,Cc1cc(/C=C2\SC(=S)N(C)C2=O)c(C)n1-c1cccc(O)c1,-111%
4,O=[N+]([O-])c1cc(Cl)cc(/C=N/NC(=S)Nc2cc(S(=O)(=O)N3CCOCC3)ccc2Cl)c1O,49.1%
5,COc1ccc(-c2n[nH]c(C)c2-c2ccc(OC)c(OC)c2)c(O)c1,28.7%
6,CN(c1ccccc1)S(=O)(=O)c1cccc(NC(=O)c2cc(=O)c3ccccc3o2)c1,63.9% (active)
7,O=C(CSc1nnc2c(n1)[nH]c1ccccc12)NC1CCCCC1,47%
8,O=C(/C=C/c1ccc([N+](=O)[O-])cc1)Nc1cccc(C(=O)Nc2ccccc2C(=O)O)c1,65.5% (active)
9,CCOc1ccc(Nc2nc(N)c3ccccc3n2)cc1,-144%
10,Cc1c(C(=O)N2CCN(Cc3ccc4c(c3)OCO4)CC2)sc2ncnc(N3CCN(c4ccccc4)CC3)c12,98.5% (active)
11,O=C(NC(NC(=S)Nc1ccccc1Cl)C(Cl)(Cl)Cl)c1cccc(Cl)c1 (stereo unspecified),-7%
12,COc1cc(CNc2ccc3[nH]c(=O)[nH]c3c2)cc(Br)c1OCc1ccc(F)cc1,47.6%
13,CCN1CCN(Cc2ccc(NC(=O)c3ccc(C)c(NC(=O)C(=O)c4c[nH]c5ccccc45)c3)cc2C(F)(F)F)CC1,26.4%
14,Cc1cccc(N2CCN(C(=S)NCCc3ccccc3)CC2)c1C,-31.3%
15,Oc1c(CN2CCN(c3ccccc3)CC2)cc(Br)c2cccnc12,15.7%
16,CCN(c1ccc(OC)cc1)c1ncnc2nc[nH]c12,86.3% (active)
17,O=C1/C(=C\c2cccc([N+](=O)[O-])c2O)SC(=S)N1Cc1ccccc1,14.2%
18,Cc1ccc(C(=O)CN2C(=O)c3ccccc3S2(=O)=O)cc1,85.1% (active)
19,O=c1c(Br)c(Br)cnn1-c1ccccc1,90.8% (active)
20,COc1ccc(C)cc1NC(=O)CSc1ccc(-c2ccccn2)nn1,82.9% (active)
21,CCCNC(=O)COC(=O)c1ccccc1C(=O)c1ccc(Cl)c([N+](=O)[O-])c1,65.9% (active)
22,CSC(=S)N/N=C(\C)c1ccc(Br)cc1,11.8%
